Screening data from PubChem.
D1 agonist: human D1 receptor agonism | P21728 | HEK293 T-REx D1 cells, calcium flux, agonist mode | activation, % at 2 µM | 360,000 tested, 1% active; also: 0% is about no effect
Target sequence (P21728 whole entry, looked up): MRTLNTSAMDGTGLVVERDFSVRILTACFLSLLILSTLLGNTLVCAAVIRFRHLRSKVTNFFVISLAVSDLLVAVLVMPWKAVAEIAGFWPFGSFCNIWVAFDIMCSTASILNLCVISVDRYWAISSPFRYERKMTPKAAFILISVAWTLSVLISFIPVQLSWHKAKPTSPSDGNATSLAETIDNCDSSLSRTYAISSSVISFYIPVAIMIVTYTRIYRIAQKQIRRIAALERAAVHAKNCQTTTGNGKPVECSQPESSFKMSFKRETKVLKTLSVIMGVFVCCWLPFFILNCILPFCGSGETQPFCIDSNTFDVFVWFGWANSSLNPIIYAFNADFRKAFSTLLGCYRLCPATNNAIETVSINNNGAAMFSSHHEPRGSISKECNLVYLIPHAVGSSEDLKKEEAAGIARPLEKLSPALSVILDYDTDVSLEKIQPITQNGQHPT
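Tetracycline-induced HEK293 TREx D1 cells, force-coupled to calcium signalling, were dye-loaded with a no-wash calcium kit. Compound was pin-added after a 10 s baseline. Fluorescence was read kinetically at 1 cycle/s for 180 s, with calcium rises flagged as agonism.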
TRHR agonist: TRH receptor (human) agonism; P34981; TRHR cells, calcium flux fluo-8, FDSS agonist mode; activation, % at 2 µM; 360,000 tested, 0.18% active; AID 493084; also: 0% is about no effect
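TRHR-expressing cells loaded with fluo-8 calcium dye; 23 nL library compound pin-transferred, kinetic FDSS fluorescence (Ex 480/Em 530) recorded about 180 s for agonist-induced calcium release, before a 10 nM TRH EC20 addition for potentiator mode.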
D1 antag: blocks dopamine activation of the human D1 receptor | P21728 | HEK293 TREx D1 cells, calcium flux, dopamine EC80; stronger effect = lower value | activity change, negative = inhibition, % at 10 µM | 360,000 tested, 3.2% active | AID 504652; in the data active = activity change below about -30%; also: % is scaled to controls: 0 for no effect and ±100 for the full control effect
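Kinetic fluorescence of a calcium dye serves as the read-out. D1-expressing Hek293 Trex cells, induced overnight at 30 C, are exposed to compound for 180 s before an EC80 dopamine addition, then read 180 s further.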
D1 potentiator: enhances dopamine response at the human D1 receptor; 360,000 tested, 0.036% active; potentiation, % at 10 µM; AID 504651; HEK293 TREx D1 cells, calcium flux, dopamine EC20 potentiation; P21728; in the data active = potentiation above about 30%; also: 0% is about no effect
TRHR PAM: allosterically enhances the human TRH receptor; P34981; TRHR cells, fluo-8 calcium fluorescence, EC20 TRH enhancement; enhancement, % at 2 µM; 360,000 tested, 0.66% active; in the data active = enhancement above about 30%; also: 0% is about no effect
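TRHR-expressing cells loaded with fluo-8 calcium dye were read kinetically (ex 480/em 530) during compound addition, then stimulated with an EC20 of TRH (10 nM final). Enhancement of the Gq-mediated intracellular calcium response was scored.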
The depositor's hits bear a star; . = no result shown. A selection: hits, their analogues and other compounds. The true share with any hit is near 4.6%. Rule as the data show it, unless noted: active = activation above about 30%; inactive = the rest.

SMILES	D1 agonist	TRHR agonist	D1 antag	D1 potentiator	TRHR PAM
COc1cccc(NC(=O)Cn2c(=O)n(CCc3ccccc3)c(=O)c3c4c(sc32)CN(C(C)=O)CC4)c1	2.4	1.2	-6.6	-6.4	0.7
Cc1ccc(NC(=O)c2nnn(Cc3cccc(C(F)(F)F)c3)c2N)c(C)c1	10.5	2.6	-45.0*	0.8	7.8
Clc1ccc2c(N/N=C/c3ccc(Br)cc3)ccnc2c1	7.6	-0.9	-43.4*	-7.3	13.2
Cc1cccc(/C=C(\C#N)c2nc3ccccc3c(=O)[nH]2)c1	5.7	2.1	-19.3	-2.8	-0.6
C=C1CC[C@@H]2[C@](C)(CO)[C@H](O)CC[C@@]2(C)[C@@H]1/C=C/C1=CCOC1=O	4.1	0.4	-9.7	-2.4	12.2
O=C(Cc1cccc2ccccc12)Nc1c(F)cccc1F	1.2	-1.6	-35.5*	-5.3	3.6
CC(=O)Nc1cc2c(s1)c1cnn(Cc3ccccc3F)c(=O)c1n2C	1.9	-0.5	-4.3	-6.3	0.5
CN(C)CCN(Cc1ccco1)C(=O)c1cc2c(s1)-c1ccccc1OC2	7.1	0.0	-70.0*	-4.5	1.3
CCOC(=O)N1CCN(S(=O)(=O)N2CCCC(C(=O)NCCc3ccc(Cl)cc3)C2)CC1 (stereo unspecified)	4.6	0.3	-40.8*	-2.9	-2.2
CCCN1C(=O)/C(=C/c2c(NCCCOC(C)C)nc3c(C)cccn3c2=O)SC1=S	43.9*	14.6	-21.1	1.4	4.0
Cc1nnc2n(-c3ccccc3)c(=O)c3c4c(sc3n12)COC(C)(C)C4	2.7	-0.5	-7.3	-3.4	25.2
COc1ccc(/C=N/Nc2nc(N3CCCC3)nc(N3CCCC3)n2)c(OC)c1OC	-1.4	1.0	-42.1*	-6.7	0.8
C[C@@H]1CN(CCCn2c3ccccc3c3ccccc32)C[C@H](C)N1	39.6*	1.5	-15.4	-0.8	1.2
CCCOc1cccc(C2C(C(=O)c3ccco3)=C(O)C(=O)N2c2nnc(C)s2)c1 (stereo unspecified)	76.0*	8.7	5.5	.	12.4
O=C(CCCn1c(=O)[nH]c2cc(Cl)ccc2c1=O)NCCCN1CCCC1	1.8	0.4	-15.0	-3.1	-0.7
CC(C)Oc1ccc(C(=O)OC(C)C(=O)NC2CCCCC2C)cc1 (stereo unspecified)	9.7	-0.6	-48.3*	-7.3	5.0
O=c1c(=O)n(-c2ccc(F)c(F)c2)ccn1Cc1ccc(F)cc1Cl	3.6	1.6	6.0	-2.1	0.4
CCOC(=O)c1ccc(NC(=O)Cn2nc(C)c3nn(-c4ccc(Cl)cc4)c(C)c3c2=O)cc1	6.7	0.2	8.9	-1.6	34.2*
COc1ccc(C)cc1NC(=O)C1CCN(S(=O)(=O)Cc2ccccc2)CC1	-0.4	0.0	-47.0*	2.6	3.6
CCCCCC(=O)Nc1cccc(S(=O)(=O)NC2=NCCCCC2)c1	0.6	0.6	-24.0	1.9	3.3
Cc1oc2c(cc(NS(=O)(=O)c3ccc(Cl)cc3)c3ccccc32)c1C(=O)O	3.1	1.2	3.7	0.1	-4.4
CC(=O)c1ccc(N2CCN(C(=O)c3cc4c(s3)-c3ccccc3OC4)CC2)cc1	0.1	0.2	-64.4*	-5.2	-1.3
N#C/C(=C/c1ccc(N2CCCCC2)o1)C(=O)Nc1ccc(Cl)cc1	419.9*	164.6*	-2.6	-18.1	0.4
O=C(CSc1n[nH]c(-c2ccccc2Cl)n1)N1CCN(c2ccc(F)cc2)CC1	-0.5	-0.6	1.7	-2.1	-7.5
O=S(=O)(c1ccc2c(c1)OCCO2)N1CCN(S(=O)(=O)c2ccc(Br)cc2F)CC1	-0.5	0.2	-1.2	2.1	2.7
SMILES	D1 agonist	TRHR agonist	D1 antag	D1 potentiator	TRHR PAM
CCOc1cc(CNC(=O)c2ccc3c(c2)NC(=O)C2CCCCN32)cc(OCC)c1OCC (stereo unspecified)	-0.1	-0.3	-17.0	3.2	0.6
Cc1cc(=O)oc2cc(OCCc3ccccc3)ccc12	3.9	0.0	9.8	-14.6	-4.2
CCOC(=O)CN(C(=O)CSc1nnc(-c2cccc(OC)c2)o1)c1ccc(F)cc1	56.1*	-1.4	-22.4	0.3	10.6
Cc1ccc(OCCn2c(=S)[nH]c3ccccc32)c(C(C)C)c1	1.7	-0.5	16.7	4.1	5.3
COc1ccc(Br)cc1CNC(=O)c1cnc2sc(N3CCCCCC3)nn2c1=O	0.5	0.0	-5.5	-5.7	-0.3
O=C(O)c1cc2c(s1)-c1ccccc1OC2	2.2	-0.1	9.9	-2.1	5.8
Cc1nn(C)c(C(=O)NCc2ccc(Cl)cc2)c1Cl	11.9	0.1	-62.5*	-10.2	-25.1
Cc1ccc(CNC(=O)C2CCN(S(=O)(=O)c3c(C)noc3/C=C/c3ccco3)CC2)cc1	8.6	-0.4	-47.5*	-10.2	4.9
COc1ccc(S(=O)(=O)N2CCN(CC(=O)Nc3ccc(F)c(F)c3)CC2)cc1	7.9	0.3	-33.1*	-7.8	-1.4
Cc1cccc(N2CCn3c2nc2c3c(=O)n(CCc3ccccc3)c(=O)n2C)c1	2.2	-0.5	-2.1	-3.8	-3.7
COc1cccc(N(C(=O)Cn2nnc3ccccc32)C(C(=O)NCc2ccco2)c2cccnc2)c1 (stereo unspecified)	-0.2	-0.3	8.0	0.9	8.6
COc1ccc(S(=O)(=O)N(C)CC(=O)NCCC2=CCCCC2)cc1	2.6	-1.3	-5.9	-2.2	34.8*
CCOc1cccc2sc(N3CCN(C(=O)c4ccc5c(c4)CCCC5)CC3)nc12	-0.8	-0.2	.	12.7	-2.9
Cc1ccccc1C(=O)OCc1cc(=O)n2nc(C3CC3)sc2n1	5.6	0.3	1.4	-1.8	8.5
CN1CCN(C(=O)c2cc(C(C)(C)C)cc(C(C)(C)C)c2)CC1	0.0	0.7	-12.1	1.1	13.5
CCOC(=O)c1sc(NC(=O)c2cc(-c3ccc(F)cc3)on2)c(C(=O)OCC)c1C	1.9	1.1	-15.0	0.2	4.7
CCOC(=O)c1ccc(COC(=O)CNS(=O)(=O)c2ccccc2)cc1	-0.5	-3.6	-33.1*	-7.0	-26.6
COc1cccc(-c2ccc3c(N)c(C(=O)NCc4ccc(Cl)cc4)sc3n2)c1	8.3	0.3	-22.6	-2.4	-7.1
Cc1ccc(S(=O)(=O)Nc2cccnc2)cc1	2.4	2.9	1.2	-6.8	-3.7
CCOc1ccccc1C(=O)NCC(=O)N(C)Cc1ccccc1C	6.2	0.2	-43.3*	-4.3	-6.5
C/C(=N\NC(=O)c1ccc(O)cc1)c1ccc(N2CCOCC2)cc1	2.4	-0.1	-21.5	-4.6	-0.3
O=C1c2ccccc2C(=O)N1CCCCON1C(=O)c2ccccc2C1=O	4.8	-0.1	-35.6*	-3.9	-1.4
Cc1nn(CC(=O)OCC(=O)NC(C)c2ccccc2)c(C)c1[N+](=O)[O-] (stereo unspecified)	0.8	0.1	-33.7*	5.5	-3.9
